Consider 48 compounds from PubChem BioAssay AID720518 (National Center for Advancing Translational Sciences (NCATS), 2013).

Results filed as inconclusive are left out. A call without a number means that no potency is given here. Activity calls are given as the source filed them. Calls follow the shape of the full dose curve.

The experiment can be described thus: qHTS for Inhibitors of Cell Surface uPA Generation: Wild-type Protective Antigen (WT-PrAg) Counterscreen for Cherry-picked Compounds.
Potency is read from the fitted curve at half-maximal effect.

For `COc1ccc(C(=O)NC(C)c2cnn(-c3ccccn3)c2C)o1` (stereo not drawn), the Potency result is “inactive”.
In the case of `COc1cc(C2NC(=O)NC(C)=C2C(=O)OCC2CCCCC2)ccc1O` (stereo not drawn) it was “inactive”; in that of `CN(C)c1ccc(S(=O)(=O)N2CCC(Cc3ccccc3)CC2)cn1`, “inactive”; in that of `Clc1ccc(-c2nc3ccccn3c2CN2CCSCC2)cc1`, “inactive”.
`CC(NC(=O)NC1CCCCC1)C(c1cccs1)N1CCN(C)CC1` (stereo not drawn): the Potency result is “inactive”.
`COc1cc(CN2CCN(c3ncccn3)CC2)cc(OC)c1`: the Potency entry was “inactive”.
For the compound `COc1ccc([C@H]2[C@H](C(=O)OC(C)(C)C)N3N=Cc4ccccc4C3C23C(=O)c2ccccc2C3=O)cc1OC` (stereo partly drawn), the Potency result is “inactive”.
In the case of `CN(CCO)c1ccc(C(C(=O)c2ccccc2)c2ccc(N(C)CCO)cc2)cc1` it was “inactive”.
In the case of `NC(=O)c1ccc(NC(=O)CN2CCN(S(=O)(=O)c3ccc4ccccc4c3)CC2)cc1` it was “inactive”; in that of `O=c1[nH]c2c(s1)C(c1ccc(O)cc1)C1C3CCC(C3)C1S2` (stereo not drawn), “inactive”.
For the compound `CN(C)CCNC(=O)Nc1ccc([N+](=O)[O-])cc1`, the Potency result was “inactive”.
In the case of `CS(=O)(=O)Nc1cccc(C2=NN(S(=O)(=O)c3ccccc3)C(c3ccco3)C2)c1` (stereo not drawn) it was “inactive”; in that of `COc1ccc(/C=N/NC(=O)COc2ccc3ccccc3c2)c(C(=O)O)c1OC`, “inactive”; in that of `O=C(COc1ccc(C(=S)N2CCOCC2)cc1)N1CCOCC1`, “inactive”.
In the case of `C[C@@H]1O[C@@H](O[C@@H]2C(=O)c3c(O)cc(O)cc3O[C@H]2c2ccc(O)c(O)c2)[C@H](O)[C@H](O)[C@H]1O` it was “inactive”; in that of `O=C(COC(=O)C1CC2C=CC1C2)NCc1ccccc1Cl` (stereo not drawn), “inactive”.
For `C[C@H](CO)N1C[C@H](C)[C@H](CN(C)S(=O)(=O)c2cn(C)cn2)Oc2ccc(NC(=O)Nc3ccc(C(F)(F)F)cc3)cc2CC1=O`, the Potency result is “inactive”.
`CC1(C)Oc2ccc3ccc(=O)oc3c2[C@@H](O)[C@H]1O`: the Potency entry was “inactive”.
In the case of `FC(F)(F)Oc1ccc(NC2=NCCCS2)cc1`, the Potency result was “inactive”.
For the compound `Cc1ccc(S(=O)(=O)N2CCOCC2)cc1C(=O)OC1CCOC1=O` (stereo not drawn), the Potency entry was “inactive”.
`CC1=CC(C)C(C[N+]2(C)CCCCC2)C(C)C1` (stereo not drawn): the Potency result was “inactive”.
Turning to `CCOc1ccc(NS(=O)(=O)c2coc(C(N)=O)c2)cc1`, the Potency result was “inactive”.
As to `CCC(=O)N(Cc1cc2ccc(C)cc2[nH]c1=O)c1ccccc1OC`, the Potency result was “inactive”.
`O=C(NCCc1cn2ccsc2n1)c1cccs1`: the Potency result was “inactive”.
In the case of `Cn1c(=O)c(=O)n(C)c2cc(S(=O)(=O)CCC(=O)Nc3ccc(F)cc3)ccc21` it was “inactive”; in that of `NC(=O)C1CCN(C(=O)c2cccc3ccccc23)CC1`, “inactive”.
On to `COC(=O)C(CCSC)NC(=O)Cn1ncc2c(=O)oc3ccccc3c21` (stereo not drawn), for which the Potency result is “inactive”.
For `O=C(NCc1ccc2c(c1)OCO2)c1ccccn1`, the Potency result was “inactive”.
On to `COc1ccc(-n2nnnc2SCC(=O)Nc2nnc(C)s2)cc1`, for which the Potency entry was “inactive”.
For `CSc1nc(N)nc2c1ncn2CC(=O)NCC1CCCO1` (stereo not drawn), the Potency entry was “inactive”.
As for `CC(=O)NCCc1cnc[nH]1`, the Potency result was “inactive”.
For `COc1ccc(CNCCC2(C(C)C)CCOC(C)(C)C2)cc1` (stereo not drawn), the Potency entry is “inactive”.
Under `COC(=O)c1ccc(N2CCN(c3ccccc3)CC2)c(NC(=O)C2CC2)c1` stands “inactive”.
Consider `COc1cc(/C=C(/C#N)C(=O)Nc2ccccc2)ccc1OCc1ccc(C(=O)O)cc1`, for which the Potency entry is “inactive”.
For the compound `CCCCCCCCCOC(=O)C1N2C(=O)[C@@H](NC(=O)COc3ccccc3)[C@H]2SC1(C)C` (stereo partly drawn), the Potency result was “inactive”.
In the case of `CC1=CC(C)(C)N2C(=O)C3(NCCc4c3[nH]c3ccccc43)c3cc(C)cc1c32` (stereo not drawn) it was 2330 nM (active).
For the compound `O=C1c2ccccc2[C@@H]2C[C@H](NC34CC5CC(CC(C5)C3)C4)[C@@H](O)CCN12`, the Potency result is “inactive”.
In the case of `CCCCn1c(C2CCCCC2)nc2cc3[nH]c(=O)c(C(C)C)nc3cc21` it was “inactive”; in that of `COc1ccc(C2=NOC(CNC(N)=S)C2)cc1` (stereo not drawn), “inactive”.
Under `Cc1ccc(S(=O)(=O)NNC(=O)c2ccc(F)cc2)cc1` stands “inactive”; under `CCOC(=O)CN1C(=O)N[C@@H](c2ccco2)C(C(=O)OC)=C1C`, “inactive”; under `O=C(CCCOc1ccc(Cl)cc1Cl)NCc1ccncc1`, “inactive”.
Turning to `COc1ccc2c(c1)c1nnc(SCC(=O)Nc3ccccc3F)nc1n2C`, the Potency result is “inactive”.
Turning to `CC1(c2cccc([N+](=O)[O-])c2)CC(C)(C)N(C(=O)c2ccccc2)c2ccccc21` (stereo not drawn), the Potency entry was “inactive”.
On to `COc1ccccc1CNC(=O)CCn1c(=O)oc2ccccc21`, for which the Potency result is “inactive”.
Under `O=C(Nc1c(C(=O)O)oc2ccc(Br)cc12)c1ccccc1` stands “inactive”; under `C[n+]1c2cc(N)ccc2cc2ccc(N)cc21`, “inactive”.
Regarding `O=C(Cc1n[nH]c(=O)c2ccccc12)Nc1cccc(S(=O)(=O)N2CCCCCC2)c1`, the Potency entry is “inactive”.
